Data taken from PubChem BioAssay AID1875 (Broad Institute, 2009).
In all, about 300,000 compounds went through this assay and about 65 (0.02%) were called active.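 Rule for the calls: active = lowest replicate activity score at least 50, where 100 means six control SD above control mean; inconclusive = lowest score under 50 but half or more replicates reach 50; inactive = the rest.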 What follows is part of a selection rich in actives, with near analogues and random picks from the rest.

Test: perturbers of mRNA poly(A) processing – luminescence, S. cerevisiae, primary screen (AID 1875);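 note: yeast exposed to compound for 9 h at 30 °C; higher score means more reporter readthrough which indicates perturbed polyadenylation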
Conditions: S. cerevisiae SKY197-pL101 polyadenylation reporter, beta-gal luminescence; at 12 µM; stronger effect = higher value; efflux-impaired pdr1/pdr3 knockout yeast; score 100 = 6 SD above DMSO

| Structure (SMILES) | activity score |
| --- | --- |
| O=C(Nc1ccccc1N1CCOCC1)c1ccc(OCc2cscn2)cc1 | 3% (inactive) |
| Cc1ccc(S(=O)(=O)C2C(=O)NC3(C)CC2c2ccccc2O3)cc1 (configuration not stated) | 1.24% (inactive) |
| CCOc1ccccc1OCCCNCc1ccccc1 | 14.2% (inactive) |
| CC1CN(C(=O)COC(=O)c2cccc(NS(=O)(=O)c3ccccc3)c2)CC(C)O1 (configuration not stated) | 2% (inactive) |
| COc1cc(C(=O)NCCOC(=O)c2cccc(N(C)C)c2)cc(OC)c1OC | 1.84% (inactive) |
| COc1ccc(NC(=O)c2cccc(Cl)c2)c[n+]1[O-] | 10.9% (inactive) |
| COc1ccc(NC(=O)COc2ccc(C(=O)c3ccc(F)cc3)cc2)cc1S(N)(=O)=O | 7.67% (inactive) |
| CCc1c(C)nc2c(OC)cccc2c1Cl | -37.6% (inactive) |
| CC1C(=O)NC(=O)C1c1ccccc1 (configuration not stated) | -10.6% (inactive) |
| Cc1ccc(NC(=O)c2cc3ccccc3o2)cc1 | -13.9% (inactive) |
| CS(=O)(=O)N(CC(=O)N1CCc2ccccc2C1)c1ccc(Br)cc1 | -7.16% (inactive) |
| CCc1ccc(-c2nn(-c3ccccc3)cc2CSC(=N)N)cc1 | 0.301% (inactive) |
| O=C(NCCc1ccccc1)C1CCC(Cn2c(=O)c3ccccc3n(Cc3cccnc3)c2=O)CC1 (configuration not stated) | -5.99% (inactive) |
| CN(C(=O)C1CCN(c2ncnc3c2nc2n3CCCCC2)CC1)C1CCCCC1 | 5.63% (inactive) |
| COc1ccc(C(CNC(=O)c2ccc(S(=O)(=O)Nc3ccccc3F)cc2)N(C)C)cc1 (configuration not stated) | 4.77% (inactive) |
| Cc1c(NS(=O)(=O)c2ccc(NC3CCCC3)c([N+](=O)[O-])c2)c(=O)n(-c2ccccc2)n1C | 0.246% (inactive) |
| CCN(CC)Cc1c(C(=O)N/N=C/c2cccc(OCc3ccc(F)cc3)c2)nnn1-c1nonc1N | -15.4% (inactive) |
| Cc1ccc(NC(=O)C(C)c2cccc(C(=O)c3ccccc3)c2)cc1 (configuration not stated) | -5.58% (inactive) |
| Cn1cc(S(=O)(=O)NC(c2ccccc2)c2ccccc2)c(=O)n(C)c1=O | -1.67% (inactive) |
| COc1cccc(C(=O)Nc2nnc(S(=O)(=O)N3CCOCC3)s2)c1 | 16.5% (inactive) |
| COc1cc(/C=C2/SC(=S)N(Cc3ccccc3)C2=O)cc(OC)c1O | 425% (active) |
| O=C(COC(=O)Cc1ccccc1F)NNC(=O)c1ccc(Cl)cc1 | 0.16% (inactive) |

| Structure (SMILES) | activity score |
| --- | --- |
| CC(=O)N1CCN(c2ccc(NCc3ccc(C(C)C)cc3)cc2)CC1 | 11.3% (inactive) |
| COc1ccc(OC)c(NC(=O)CSc2nc(-c3ccccc3)cc(=O)[nH]2)c1 | -4.65% (inactive) |
| COc1ccccc1C(=O)NNC(=O)CCN1C(=O)/C(=C\c2ccccc2)SC1=S | -4.37% (inactive) |
| O=C(c1ccncc1)N1CCN(S(=O)(=O)c2cc(C(F)(F)F)cc(C(F)(F)F)c2)CC1 | 9.96% (inactive) |
| CCCOc1ccc(-c2c(C(=O)N/N=C/c3ccco3)nnn2-c2nonc2N)cc1 | -8.58% (inactive) |
| COc1cccc(COC(=O)C2CCN(S(=O)(=O)c3ccc(Cl)cc3)CC2)c1OC | 10.3% (inactive) |
| COc1ccc(C2Nc3ccccc3C(=O)N2c2ccc(Cl)cc2)cc1Cn1cc([N+](=O)[O-])cn1 (configuration not stated) | -9.63% (inactive) |
| CCCCn1c(N)c(N(CCOC)C(=O)c2cccc(OCc3ccccc3)c2)c(=O)[nH]c1=O | -6.78% (inactive) |
| CN1CCN(C(=O)C(=O)c2cn(CC(=O)N3CCCC3)c3ccccc23)CC1 | 17% (inactive) |
| CCCCn1c(N)c(N(CCOC)C(=O)CSCC(=O)Nc2cccc(C)c2)c(=O)[nH]c1=O | 10.8% (inactive) |
| COC(=O)c1c(C)[nH]c(C(=O)/C=C/c2ccc(Cl)cc2)c1C | -2.04% (inactive) |
| Cc1ccc(NC(=O)c2sc3nc(N)c(C#N)cc3c2N)cc1 | 55.3% (active) |
| CC(C)(C)c1ccccc1NC(=O)CN1C(=O)NC2(CCCC2)C1=O | 9.67% (inactive) |
| COc1ccccc1OCC(=O)Nc1ccccc1C(=O)NC1CC1 | -4.06% (inactive) |
| CCOc1ccccc1N1C(=O)CC(Sc2nccc(C)n2)C1=O (configuration not stated) | 13.3% (inactive) |
| O=C(NCCCn1ccnc1)/C(=C\c1ccccc1F)NC(=O)c1ccccc1 | 11.1% (inactive) |
| COc1ccccc1N1CCN(C(=O)c2cc(=O)c3cc(C)cc(C)c3o2)CC1 | -11.1% (inactive) |
| COc1ccc(/C=C2\SC(=S)N(CCC(=O)Nc3ccccn3)C2=O)cc1OC | 14.3% (inactive) |
| CCOc1ccc(N2CC(C(=O)NCc3ccccn3)CC2=O)cc1 (configuration not stated) | 9.19% (inactive) |
| CC(C)(C)C(=O)NC1CC2CCCC(C1)N2C(=O)Nc1ccccc1F (configuration not stated) | 0.739% (inactive) |
| CCn1c(Cc2ccc(OC)cc2)nnc1SCC(=O)Nc1ccc(N2CCOCC2)cc1 | -14.5% (inactive) |
| COc1cc(/C=C/C(=O)OCC(=O)NC(=O)NCc2ccccc2)ccc1OCC#N | -0.558% (inactive) |

| Structure (SMILES) | activity score |
| --- | --- |
| O=C(CSc1ccccn1)Nc1nc2c(ccc3ccccc32)s1 | -14.3% (inactive) |
| Cc1[nH]n(C(N)=S)c(=O)c1N=Nc1ccc(Cl)cc1Cl | -14.2% (inactive) |
| Cc1ccc(-c2cc(C(=O)NCc3cn(C)nc3C)c3cc(Br)ccc3n2)cc1 | 2.61% (inactive) |
| Cc1ccc(C(=O)N/C(=C\c2cn(C)c3ccccc23)C(=O)N2CCN(C)CC2)cc1 | -4.13% (inactive) |
| CC(=O)Nc1ccc(NC(=O)CS(=O)(=O)c2cn(CC(=O)N3CCCCC3)c3ccccc23)cc1 | 4.41% (inactive) |
| O=C(CN1CCOCC1)Nc1c2c(nc3c1CCC3)CCC2 | 1.76% (inactive) |
| COc1ccc(C(=O)N(Cc2ccccc2)c2ccc(C)cc2)cc1S(=O)(=O)N1CCOCC1 | -2.8% (inactive) |
| COc1ccc(Cl)cc1NC(=O)Cn1nc(-c2ccc(C)cc2)n(C)c1=S | -3.37% (inactive) |
| CC(C)COP(=O)(c1ccc(N(C)C)cc1)C(Nc1ccccc1)c1cccnc1 (configuration not stated) | 9.1% (inactive) |
| Cn1nccc1/C=N\NC(=O)c1ccc(Cl)cc1 | 7.4% (inactive) |
| S=c1[nH]cc(-c2ccc(Cl)cc2)n1-c1ccccc1 | -13.1% (inactive) |
| CCOc1ccc(S(=O)(=O)NCc2ccc3c(c2)OCO3)cc1C | 12.5% (inactive) |
| CCc1noc(C)c1C(=O)Oc1ccc(N(C)S(=O)(=O)c2ccc(C)c(C)c2)cc1 | 0.103% (inactive) |
| NC(=O)c1oc2ccccc2c1NC(=O)CS(=O)(=O)c1ccccc1 | 13.3% (inactive) |
| CN(CCO)c1ccc(/C=N/Nc2nncc3ccccc23)cc1 | -9.02% (inactive) |
| COc1ccc(C2/C=C\CN(S(=O)(=O)c3cccs3)CC(=O)N2Cc2ccc(F)cc2)cc1 (configuration not stated) | 1.94% (inactive) |
| Cc1ccn2c(=O)nc(SCC(=O)NCc3ccc4c(c3)OCO4)nc2c1 | 17.3% (inactive) |
| COCc1[nH][nH]c(=O)c1C=Nc1ccc(F)cc1F | -2.51% (inactive) |
| Cc1cccn2c(CN(C)C3CCCc4ccccc43)c(C(=O)N3CCOCC3)nc12 (configuration not stated) | 10.7% (inactive) |
| COc1cccc(NC(=O)Cn2c3ccc(F)cc3c3nc4n(c(=O)c32)CCS4)c1 | -13.2% (inactive) |
| O=C(NCc1ccccc1)C1=C[C@@H](c2ccc(C(F)(F)F)cc2)C[C@@H](OCc2ccc(CO)cc2)O1 | 4.63% (inactive) |
| Cc1ccc(NC(=O)C(=O)NCC2CCN(C(=O)c3cccc([N+](=O)[O-])c3)CC2)cc1 | 15.6% (inactive) |

| Structure (SMILES) | activity score |
| --- | --- |
| CCn1cc(CN2CCC(C(=O)Nc3cccc(-c4cccc(Cl)c4)c3)CC2)c(C)n1 | 3.2% (inactive) |
| COC(=O)C(=Nc1ccccc1)/C(C(=O)C(=O)N(C)c1ccccc1)=C(\O)c1ccc(Cl)cc1 | 3.12% (inactive) |
| COc1ccc(CCN(C)C(=O)C23CC4CC(CC(Cl)(C4)C2)C3)cc1OC | 5.22% (inactive) |
| Cc1ccc2nsnc2c1S(=O)(=O)N1CCCC1C(=O)O (configuration not stated) | 12.1% (inactive) |
| Cc1ccc(CNC(=O)Cn2c(=O)c3sccc3n(Cc3cccc([N+](=O)[O-])c3)c2=O)cc1 | -7.25% (inactive) |
| Cc1ccc(CNC(=O)CCCNC(=O)c2ccc(Cl)cc2)n1C | -18.6% (inactive) |
| CC(C)Cc1nn2c(=O)cc(O)nc2s1 | 4.85% (inactive) |
| CC(C)C1Nc2c(C(=O)O)cccc2C(Nc2ccccc2C(=O)O)C1(C)C (configuration not stated) | 12.3% (inactive) |
| CCN(CC)CC(=O)Nc1nn(-c2ccccc2)nc1C(N)=O | 3.8% (inactive) |
| O=S(=O)(NCCc1ccc(Cl)cc1)c1cccs1 | 14.8% (inactive) |
| CC(OC(=O)CNC(=O)c1ccco1)C(=O)Nc1ccc(Cl)cn1 (configuration not stated) | -11.7% (inactive) |
| CC(/C=C/C1(O)C(C)CC(=O)CC1(C)C)OC1OC(CO)C(O)C(O)C1O (configuration not stated) | 14.6% (inactive) |
| COC(=O)CSc1ccc2nnc(CCNS(=O)(=O)c3ccc(C)cc3)n2n1 | 6.76% (inactive) |
| Cc1ccccc1CN1C[C@@H]2C[C@@H](c3cn(C)nc3-c3ccccc3)N3CCC[C@@]23C1=O | -0.645% (inactive) |
| Cc1ccc2nc(SCC(=O)Nc3cccc4ccccc34)nc(=O)n2c1 | -16.5% (inactive) |
| O=C(COc1coc(CN2CCN(c3ccccc3)CC2)cc1=O)N1CCc2ccccc21 | -4.04% (inactive) |
| Clc1ccc(-c2nnc(-c3ccccc3)nc2N2CCSCC2)cc1 | -11% (inactive) |
| CC(C)(C)N(Cc1ccccc1)C(=O)COC(=O)CCc1c[nH]c2ccccc12 | 9.29% (inactive) |
| COc1ccc(C(=O)C2CCCN(C(=O)c3cc4nc(C)cc(C)n4n3)C2)cc1F (configuration not stated) | 4.72% (inactive) |
| COc1cc(CNc2ncn[nH]2)ccc1OCc1ccccc1C | 5.71% (inactive) |
| O=C(NC(=S)Nc1cccc2c(O)cccc12)c1cccc(Br)c1 | -27% (inactive) |
